# Compounds with a hit are over-represented: about 6.5% of the library has one in this group of screens.
# PMK inhibit: S. pneumoniae PMK inhibitors, primary screen, biochemical, mevalonate pathway, pilot trial included. phosphomevalonate kinase (Streptococcus pneumoniae D39). AID 539, 2006. inhibition, % at 10 µM. 65,000 tested, 0.49% active. purified PMK, PK/LDH-coupled NADH absorbance 340 nm;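 active = top-ranked compounds by inhibition in the single 10 µM screen, taking a fixed number of the strongest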
# Spn DPM-DC inh: S. pneumoniae DPM-DC inhibitors, primary screen, biochemical, PK/LDH-coupled NADH fluorescence; calls only at 10 µM; 65,000 tested, 0.49% active; AID 556, 2006; purified DPM-DC; diphosphomevalonate decarboxylase (Streptococcus pneumoniae D39);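 active = the 320 compounds with the highest percent inhibition in the single-dose primary screen, excluding strongly autofluorescent ones, cut at about 32% in these data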;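 also: kinetic rate of NADH fluorescence loss reporting ADP formed by the decarboxylase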
# Fluor 339 460: intrinsic fluorescence of library compounds, ex339/em460 – biochemical, MLSMR library, data from DPM-DC assay, artefact control, profiling panel. AID 709, 2007. compound autofluorescence, ex339/em460 nm, NADH buffer; hits give high values; 1 = no-compound wells, NADH background. fluorescence fold increase at 10 µM. 65,000 tested, 5.5% active;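 active = at 10 µM, mean starting fluorescence two-fold or more over control wells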;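 also: signal is the first read of a kinetic run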
# A340 absorber: compound light absorbance at 340 nm, profiling panel, artefact control, biochemical, MLSMR library, data from PS, PMK, MK assays | compound absorbance at 340 nm, fold over control | fold change at 10 µM | 65,000 tested, under 10 active | AID 708, 2007;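 active = at 10 µM dose, initial 340 nm absorbance at least 2 fold that of control wells; inactive = change under 2 fold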;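 also: initial absorbance extrapolated from kinetic A340 decline of NADH oxidation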
# NADH enzymes: inhibitors of PK/LDH coupling enzymes, profiling panel, artefact control, biochemical, MLSMR library. coupled PK/LDH NADH assays, four targets. IC50, µM (doses to about 10 µM). 65,000 tested, 0.02% active. AID 774, 2007;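 active = single-dose screening hits from any of four coupled enzyme assays that gave an IC50 when retested across doses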;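 also: the DPM-DC format reads NADH fluorescence rather than 340 nm absorbance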
# MK inhibit: S. pneumoniae MK inhibitors, primary screen, biochemical, PK/LDH-coupled NADH absorbance; mevalonate kinase [Streptococcus pneumoniae D39]; purified MK, PK/LDH-coupled NADH absorbance 340 nm; inhibition, % at 10 µM; 65,000 tested, 0.48% active; AID 555, 2006;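 active = ranked among the strongest by inhibition in the single 10 µM screen, a fixed top-ranked set picked for dose follow-up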
# A number is an active result; n = inactive; x = no result shown; + = active, no number.
SMILES,PMK inhibit,Spn DPM-DC inh,Fluor 339 460,A340 absorber,NADH enzymes,MK inhibit
CC1=C(C(=O)OCCOc2ccccc2)C(c2ccc(C)o2)C2=C(CC(C)(C)CC2=O)N1 (stereo not given),n,n,n,n,n,n
Cc1sc2ncnc(-n3cnc4ccccc43)c2c1C,n,n,2,n,n,n
CCCCn1c(=O)[nH]c(=O)c2c1nc(-c1ccc(C#N)cc1)n2C1CCCC1,n,x,5.2,n,n,n
CSc1nnc(NC(=O)C2CCCCC2)s1,x,n,n,n,n,n
O=C(OCC(=O)N1CCN(C(=O)c2ccco2)CC1)c1cc(-c2ccc(F)cc2)nc2ccccc12,n,x,2.1,n,n,n
COc1cc(C(=O)Nc2cccc(-c3nc4ccccc4o3)c2C)cc(OC)c1OC,n,n,n,n,n,n
COc1cc2c(cc1OC)CN(S(=O)(=O)c1ccc3c(c1)OCCO3)CC2,n,n,n,n,n,n
O=C(Cc1c(C(=O)O)[nH]c2ccc(Cl)cc12)Nc1ccc2c(c1)OCCO2,n,n,n,n,n,n
CC1SC(=NC(=O)c2ccco2)NC1=O (stereo not given),26.0,n,n,n,n,n
Cc1c(NC(=O)OCCSc2nc(N(C)C)nc(N(C)C)n2)sc(=S)n1C,n,n,n,n,n,n
Cc1cccn2c(=O)c3cc(C(=O)NCCN4CCOCC4)n(Cc4ccccc4)c3nc12,n,x,3.83,n,n,n
O=C(CN1C(=O)C2C3C=CC(C3)C2C1=O)Nc1ccc2nccnc2c1 (stereo not given),n,x,2.09,n,n,n
O=C1NC2=C(C(=O)c3ccccc32)C(c2ccccc2)N1 (stereo not given),n,n,n,n,n,n
Cc1cc(=O)oc2c(CN3CCC(C)CC3)c(O)c(Cl)cc12,n,x,2.3,n,n,n
CCOC(=O)CSC1=Nc2ccccc2C2=NC(CC(=O)NCc3ccccc3)C(=O)N12 (stereo not given),n,n,3,n,n,n
CCOc1ccc(S(=O)(=O)NCCCN2CCOCC2)c2ccccc12,40,n,n,n,n,n
O=C(c1cc2ccccc2oc1=O)N1CCCN(C(=O)c2cc3ccccc3oc2=O)CC1,n,n,n,n,n,n
CCCNC(=O)CCC(=O)Nc1ncc(-c2ccc(C)cc2)n1C,n,n,n,n,n,n
Cc1cccc(NS(=O)(=O)c2ccccc2)n1,n,x,2.11,n,n,n
CC(=O)Nc1ccc(-c2nn[nH]n2)cc1Cl,n,n,n,n,n,n
O=C(Cc1cc(=O)oc2cc(O)ccc12)NCC1CCC(C(=O)O)CC1 (stereo not given),n,x,3.9,n,n,n
O=C(NCc1ccco1)c1cc2cc3ccc(Cl)cc3nc2o1,n,n,n,n,n,n
COc1ccc(CN2C(=O)c3ccccc3C2C(=O)NCC2CCCO2)c(OC)c1 (stereo not given),n,n,n,n,n,n
CCCN(CCC)CCCNC(=O)c1cn(CCOC)c(=O)c2c1c1ccccc1n2C,n,n,3.5,n,n,n
COc1ccccc1NC(=O)CSc1nc(O)cc(=O)n1-c1ccccc1OC,n,+,n,n,n,n
SMILES,PMK inhibit,Spn DPM-DC inh,Fluor 339 460,A340 absorber,NADH enzymes,MK inhibit
Cn1c(=N)c(S(=O)(=O)c2ccc(F)cc2)cc2c(=O)n3ccccc3nc21,n,x,3.4,n,n,n
c1nc(N2CCOCC2)c2sc3nc(N4CCOCC4)c4c(c3c2n1)CCCC4,n,n,n,n,n,n
CCOC(=O)c1ccc(Oc2c(C)oc3c(CN4CCN(C)CC4)c(O)ccc3c2=O)cc1,n,x,3.9,n,n,n
O=C(Nc1cccc(F)c1)c1ccc2c(c1)OCO2,n,n,n,n,n,n
O=C(c1ccccc1-c1nc2ccccc2[nH]1)N1CCCCC1,n,n,n,n,n,n
CCc1nnc(NC(=O)CSc2ncc(-c3ccccc3)n2CC)s1,n,n,n,n,n,n
COc1ccc2c(c1)c1ncn(Cc3ccco3)c(=O)c1n2C,n,x,3.7,n,n,n
CCOC(=O)Nc1nnc(-c2ccccc2OC)s1,n,x,2.8,n,n,n
OCCCc1nc2n(n1)C(c1cccs1)C=C(c1ccccc1)N2 (stereo not given),n,x,2.1,n,n,n
CC(C)c1ccc(NC(=O)C2C3C=CC4(CN(CCCN5CCOCC5)C(=O)C24)O3)cc1 (stereo not given),n,n,n,n,n,n
COc1cc(C2c3c(n[nH]c3C)C(=O)N2c2ccc(C)cc2)ccc1O (stereo not given),n,n,n,n,n,10
Cc1ccc(-n2nc3ccc(N)cc3n2)cc1,n,x,2.1,n,n,n
CCN1CCCC1CN(Cc1cc2cc(OC)ccc2[nH]c1=O)C(=O)NCc1ccccc1 (stereo not given),n,x,4.3,n,n,n
COc1ccccc1CNc1ncnc2c1nnn2Cc1ccccc1,n,n,n,n,n,n
Cc1ccc2nc(CCc3nc4ccc(C)cc4o3)oc2c1,n,n,n,n,n,x
Cc1cc(C)n(-c2nc3c(c(=O)[nH]c(=O)n3C)n2C(C)C)n1,n,n,n,n,n,n
CC(C)c1nc(N2CCN(C(=O)c3ccccc3)CC2)c(C#N)c2c1COC(C)(C)C2,n,x,2.1,n,n,n
Cc1cc(NC(=O)c2cnn3c(C(F)F)cc(-c4ccccc4)nc23)no1,n,n,n,n,n,n
CC(C)Oc1ccc(/C(O)=C2/C(=O)C(=O)N(CCCN3CCOCC3)C2c2ccncc2)cc1 (stereo not given),n,n,n,n,n,n
COc1ccc(-n2nc(C(=O)NCc3ccco3)c3c4ccccc4n(C)c3c2=O)cc1Cl,n,+,3.6,n,n,n
COc1ccc(-c2nnc3sc(COc4ccccc4)nn23)cc1,n,n,n,n,n,n
Cc1ccc(S(=O)(=O)Nc2ccccc2C(N)=O)cc1,n,x,3.89,n,n,n
CC(C)(CO)NC(=O)C(c1ccccc1)c1ccccc1,n,+,n,n,n,n
C=CCNCc1cccn1-c1ccccc1,n,n,n,n,n,n
CCOC(=O)CC1C(=O)NCCN1C(=O)Nc1ccccc1 (stereo not given),n,n,n,n,n,49
Cc1ccc(CN2CCSc3ccc(C(=O)N4CCN(c5ncccn5)CC4)cc32)cc1,n,x,4.9,n,n,n
O=C(c1cccs1)c1cn(CC(=O)N2CCc3ccccc3C2)c2ccccc12,n,n,n,n,n,n
CC(CC(=O)O)NCC1COc2ccccc2O1 (stereo not given),26,n,n,n,n,n
